Experimental data: PubChem BioAssay (NCI)
Compounds without any hit were thinned out: in the full panel of roughly 79,000, 15% have a hit. Rule as the data show it: active = growth inhibition above about 70%; inactive = the rest. Where a SMILES comes first, the peptide text is derived from it.

Legend:
[1] = NCI Yeast Anticancer Drug Screen. Data for the rad50 strain (AID 155);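 also: 0% = growth of vehicle-only cultures of the same strain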; details: S. cerevisiae rad50 strain growth inhibition; at 50.0 µM; active compounds read high
In short: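 A DNA repair-deficient yeast mutant serves as the test organism; compound-induced growth inhibition is calculated against vehicle-treated cells.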

[2] = NCI Yeast Anticancer Drug Screen. Data for the mec2-1 strain (AID 157); details: S. cerevisiae mec2-1 strain, at 50.0 µM, active compounds read high
In short: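 Readout is yeast growth inhibition, normalised to vehicle-treated controls, in the mec2-1 strain exposed to compound.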

[3] = NCI Yeast Anticancer Drug Screen. Data for the sgs1 mgt1 strain (AID 161);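 also: 0% = growth of cultures given vehicle only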; details: S. cerevisiae sgs1 mgt1 strain, at 50.0 µM, active compounds read high
In short: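 Percent growth inhibition was derived by comparing compound-exposed mutant yeast with vehicle-exposed cultures. The strain carries alterations in DNA damage repair.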

[4] = NCI Yeast Anticancer Drug Screen. Data for the cln2 rad14 strain (AID 165);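 also: 0% = growth equal to vehicle treated cultures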; details: S. cerevisiae cln2 rad14 strain, at 50.0 µM, active compounds read high
In short: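 Relative to vehicle controls, growth inhibition of compound-treated cln2 rad14 yeast was recorded.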

[5] = NCI Yeast Anticancer Drug Screen. Data for the bub3 strain (AID 167); details: S. cerevisiae bub3 mutant strain, at 50.0 µM, active compounds read high
In short: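 Inhibition values come from growth of compound-treated mutant yeast normalised to vehicle-treated controls.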

[6] = NCI Yeast Anticancer Drug Screen. Data for the mlh1 rad18 strain (AID 175); details: S. cerevisiae mlh1 rad18 strain growth inhibition; at 50.0 µM; active compounds read high
In short: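 Test agents were incubated with a yeast strain of defined genotype (DNA damage repair defect). Inhibition of growth was derived by comparison with vehicle-exposed cultures.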

Measured: growth inhibition

CCOC(=O)c1ccc2c3c(ccc([N+](=O)[O-])c13)CC2
inactive: [1] -7% | [2] -6.25% | [3] -14% | [4] -1.9% | [5] 18.5% | [6] -8.35%

Cc1ccc(C2SC(N)=Nc3c2c(C)nn3C(=O)c2ccccc2O)cc1 (stereo not given)
inactive: [1] 8.65% | [2] 16.4% | [3] 34.9% | [4] 5.65% | [5] 10.2% | [6] 12.7%

C=C(C)[C@H]1C[C@@H](O)[C@H]2O[C@@]2(C)C1
inactive: [1] -8.05% | [2] -8.35% | [3] -25.9% | [4] -13.8% | [5] 0.8% | [6] -2.85%

CC1OC(n2ccc3ccc([N+](=O)[O-])cc32)C(O)C(O)C1O (stereo not given)
inactive: [1] -5.2% | [2] -3.85% | [3] -32.7% | [4] -12.2% | [5] -27.8% | [6] -21.4%

Cc1ncc([N+](=O)[O-])n1CCNCCCCn1ccnc1[N+](=O)[O-]
inactive: [1] -28.4% | [2] -21.6% | [3] -6.15% | [4] -23.7% | [5] -52.3% | [6] -17.9%

CCOC(=O)/C(F)=C/c1ccc(C)cc1
inactive: [1] 20.6% | [2] -8.55% | [3] 3.85% | [4] 11.1% | [5] 0.15% | [6] 8.4%

O=C(O)c1cc(Cl)ccc1[N+](=O)[O-]
inactive: [1] 18.6% | [2] -11% | [3] 5.5% | [4] 7.65% | [5] 2.3% | [6] 11%

C=CCC1(C(=O)OC)CCC/C(=N\O)C1 (stereo not given)
inactive: [1] 7.5% | [2] -17.8% | [3] -19.4% | [4] 4.1% | [5] -26.9% | [6] -3.45%

CN(C)Cc1cc(O)c(O)c(CN(C)C)c1
inactive: [1] -16.6% | [2] -19.9% | [3] -8.45% | [4] 5.4% | [5] -40.2% | [6] 13.1%

CC(C)C(=O)C(C)(C)CCc1ccccn1
inactive: [1] -23.4% | [2] -24.8% | [3] -28.6% | [4] -15.8% | [5] -12.2% | [6] -8.35%

Cc1cnc(C)c(C(O)c2ccccc2)n1 (stereo not given)
inactive: [1] -5.9% | [2] -10.3% | [3] -3.7% | [4] -17.9% | [5] -9.3% | [6] -3.65%

COc1cc(C2c3c(cc(OC)c(O)c3OC)C=C(C(=O)O)C2CO)cc(OC)c1O (stereo not given)
inactive: [1] 9.05% | [2] 5.35% | [3] -2.95% | [4] 24.3% | [5] -2.1% | [6] 14.3%

c1ccc(C2CCCN2)cc1 (stereo not given)
inactive: [1] 6% | [2] -12.4% | [3] -11% | [4] 6.25% | [5] -1.4% | [6] 4%

CCC(C)NC(=O)/C=C/c1ccccc1 (stereo not given)
inactive: [1] 31.9% | [2] 17.1% | [3] 14.4% | [4] 12.4% | [5] -1.1% | [6] 6.65%

Nc1c(S(=O)(=O)O)cc(Nc2cccc(S(N)(=O)=O)c2)c2c1C(=O)c1ccccc1C2=O
inactive: [1] 5.05% | [2] 1.1% | [3] -42.4% | [4] -7.65% | [5] -17.1% | [6] 24.6%

Cc1ccc(/C=N/n2c(Cc3ccccc3)n[nH]c2=O)cc1
inactive: [1] 16.9% | [2] 5.1% | [3] 3.65% | [4] 11.8% | [5] 4.25% | [6] 25.6%

CCCC1=C(CC)C(C(=O)Nc2c(C)cccc2C)=NC(S)N1 (stereo not given)
inactive: [1] -11.8% | [2] -15.6% | [3] 0.65% | [4] 14.5% | [5] 1.15% | [6] -19.1%

O=C(O)Cc1ccc2ccccc2c1Br
inactive: [1] -8.5% | [2] 13.1% | [3] 1.8% | [4] 22.8% | [5] -8.6% | [6] 14.3%

NC(Cc1ccccc1)C(=O)NCC(=O)NC(Cc1ccccc1)C(=O)NCC(=O)O (stereo not given) (H-FGFG-OH; configuration not given here)
inactive: [1] -4.35% | [2] -4.15% | [3] -7.95% | [4] -36.4% | [5] -4.7% | [6] 4.2%

COC(=O)Nc1nc2ccccc2n1-c1ccccc1
inactive: [1] 18.9% | [2] 2.85% | [3] 10.6% | [4] 14.2% | [5] 16.4% | [6] 17.5%
